SMILES strings stand for the structures. Active and inactive are the calls of the source. The calls were made as follows: active = hit-call score of the fitted dose curve at least 0.9, where 1 is the maximum; inactive = score below 0.9.

The test in a line: CCTE_Simmons_MITO_max_resp_rate: CCTE's HepG2 Seahorse XF Respirometric Screening Assay at Maximal Respiratory State [uncoupled], Simmons Lab (AID 2284002). The following applies: actives raise or lower the signal. The method, then:
CCTE_Simmons_MITO is cell-based, respirometric assay using HepG2 cells and a Seahorse XF Analyzer to measure oxygen consumption rates over four temporal phases spanning a total of 72 minutes: pre-injection (pre-treatment), basal (following test compound injection), maximal (following FCCP uncoupler injection), and inhibited (following rotenone/antimycin A injection)CCTE_Simmons_MITO_max_resp_rate is one of 4 assay components calculated from the CCTE_Simmons_MITO assay. It is designed to make measurements of maximal respiration using a form of respirometric reporter, as detected with […] signals by Seahorse XF96 technology. Data from the assay component CCTE_Simmons_MITO_max_resp_rate was analyzed at the endpoint, CCTE_Simmons_MITO_max_resp_rate_OCR, with bidirectional fitting relative to DMSO as the negative control and baseline of activity. Using a type of respirometric reporter, measures of maximal respiration for gain or loss-of-signal activity can be used to understand cellular oxygen consumption as it relates to cellular respiration. To generalize the intended target to other relatable targets, this assay endpoint is annotated to the mitochondria intended target family, where the subfamily is respiration.
Test chemicals were administered as a titrated series of 7 concentrations from 125 nM up to 100 uM [final] prior to kinetic endpoint detection at 6 minute intervals [3 min mix followed by 3 minutes measure] for 72 minutes. Three biological replicates of technical singles were run for every chemical concentration tested. Dimethylsulfoxide [DMSO] was used as the vehicle control. The electron transport chain inhibitor fenpyroximate was used as the positive control for decreased basal respiration and was administered as a titrated series of 6 concentrations from 250 nM up to 2.75 uM [final] with technical triplicates for the top concentration only. The uncoupler 2,4-dintirophenol was used as the positive control for increased basal respiration and was administered as a titrated series of 6 concentrations from 938 nM up to 40 uM [final] with technical triplicates for the top concentration only. A Seahorse XF Analzyer is required to measure the response.
On to `CCC(=O)Nc1ccc(Cl)c(Cl)c1`, for which the AC50 (usually the concentration at which the activity in the assay is half-maximal) is 27.3 µM (active). As for `CCC(CC)Nc1c([N+](=O)[O-])cc(C)c(C)c1[N+](=O)[O-]`, the half-maximal activity concentration (AC50) is 29.8 µM (active). Turning to `CC(COc1ccc(Oc2ccccc2)cc1)Oc1ccccn1` (stereo unspecified), the call was inactive.

For `CC1(C(=O)Nc2ccc(O)c(Cl)c2Cl)CCCCC1`, the AC50 was 31.4 µM (active). Consider `CC(C1CC1)C(O)(Cn1cncn1)c1ccc(Cl)cc1` (stereo unspecified), for which the AC50 is 50 µM (active).

As for `CN(C)[C@@H]1C(=O)C(C(N)=O)=C(O)[C@@]2(O)C(=O)C3=C(O)c4c(O)cccc4[C@@](C)(O)[C@H]3[C@H](O)[C@@H]12`, the call was inactive. As to `CON=C(C(=O)OC)c1ccccc1CON=C(C)c1cccc(C(F)(F)F)c1`, the AC50 is 7.03 µM (active).

With `C#CCC1=C(C)C(OC(=O)C2C(C=C(C)C)C2(C)C)CC1=O` (stereo unspecified), the half-maximal activity concentration (AC50) was 33.7 µM (active). As for `O=C(O)c1cc(Oc2ccc(C(F)(F)F)cc2Cl)ccc1[N+](=O)[O-]`, the concentration at half-maximal activity (AC50) was 32.9 µM (active). With `N#CSCSC#N`, the AC50 was 50 µM (active).

For the compound `FC(F)C(F)(F)OCC(Cn1cncn1)c1ccc(Cl)cc1Cl` (stereo unspecified), the half-maximal activity concentration (AC50) is 22.5 µM (active). Take `CCCOCC(=Nc1ccc(Cl)cc1C(F)(F)F)n1ccnc1`: the AC50 was 15.4 µM (active). In the case of `C=C(C)[C@H]1Cc2c(ccc3c2O[C@@H]2COc4cc(OC)c(OC)cc4[C@@H]2C3=O)O1`, the AC50 is 0.0663 µM (active). In the case of `CCc1cccc(CC)c1N(COC)C(=O)CCl`, the AC50 was 13.8 µM (active). For `O=[N+]([O-])c1cc(C(F)(F)F)c(Cl)c([N+](=O)[O-])c1Nc1ncc(C(F)(F)F)cc1Cl`, the result was inactive. For the compound `CCOP(=S)(Oc1cnc(C(C)(C)C)nc1)OC(C)C` (stereo unspecified), the AC50 was 50 µM (active). As for `COP(=O)(OC)OC(Br)C(Cl)(Cl)Br` (stereo unspecified), the result was inactive.

With `C[Si](Cn1cncn1)(c1ccc(F)cc1)c1ccc(F)cc1`, the AC50 is 16.2 µM (active). For `CC(C)N(C(=O)SCC(Cl)=C(Cl)Cl)C(C)C`, the compound was called inactive. Take `CCCSP(=O)(OCC)SCCC`: the AC50 was 38.1 µM (active). As for `CCCCOC(=O)[C@@H](C)Oc1ccc(Oc2ccc(C#N)cc2F)cc1`, the outcome was inactive. On to `CSC1=N[C@@](C)(c2ccccc2)C(=O)N1Nc1ccccc1`, for which the half-maximal activity concentration (AC50) was 41 µM (active). Consider `CCc1cccc(C)c1N(C(=O)CCl)C(C)COC` (stereo unspecified), for which the AC50 was 39.7 µM (active).

With `CC[C@H](C)[C@H]1O[C@]2(C=C[C@@H]1C)C[C@@H]1C[C@@H](C/C=C(\C)[C@@H](O[C@H]3C[C@H](OC)[C@@H](O[C@H]4C[C@H](OC)[C@@H](NC)[C@H](C)O4)[C@H](C)O3)[C@@H](C)/C=C/C=C3\CO[C@@H]4[C@H](O)C(C)=C[C@@H](C(=O)O1)[C@]34O)O2`, the concentration at half-maximal activity (AC50) was 97.8 µM (active).

Take `CCOP(=S)(OCC)SCCSCC`: the compound was called inactive. `CC(C)=CC1C(C(=O)OCN2C(=O)C3=C(CCCC3)C2=O)C1(C)C` (stereo unspecified): the AC50 was 39.9 µM (active).

The values are drawn from PubChem BioAssay (EPA / NIEHS).
